Sampled rows, rich in hits. Any-hit rate of the full collection: about 21%.
NS1 function inh: inhibitors of influenza NS1 protein function. Potency, µM (doses to about 46.1 µM). 270,000 compounds, 0.4% hits; calls by dose curve; note: actives are rising curves; nearly all actives have a fitted effect of over 50% in size
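Compounds were scored for reversing the slow growth caused by influenza A NS1 in S. cerevisiae, measured by optical density at 600 nm. Assay medium contained 2% galactose at pH 6.0; NS1-free yeast of the same strain were the positive control.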
Cycloheximide cs: affects cycloheximide protein synthesis inhibition readout, counter-screen | cell reporter, cycloheximide protein synthesis inhibition counterscreen | max response, % | 300,000 compounds, 12% hits | AID 2314; in the data active = max response mostly above about 13%, no sharp cut-off; inactive = mostly below about 14%; note: read at 38.3 µM for the half of the compounds with a filed dose
Pf growth 96h: P. falciparum growth inhibition at 96 hours; 320,000 compounds, 6.9% hits; Potency, µM (top dose mostly 28.7 µM), usual class: inhibitors; AID 504834; P. falciparum luciferase reporter growth, 96 h
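P. falciparum expressing integrated firefly luciferase grown in erythrocytes (2% hematocrit, 0.05% parasitemia final) with compounds for 96 hours at 37 C, 5% CO2. Growth inhibition read as loss of luminescence after adding luciferase detection reagent.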
Sm TGR inh: inhibitors of Schistosoma mansoni thioredoxin glutathione reductase. 360,000 compounds, 3% hits. purified TGR, DTNB reduction, TNB absorbance 405 nm. Potency, µM (titrated, usually from 114 µM), actives largely listed as inhibitors; note: nearly all actives have a fitted effect of over 60% in size
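TGR 20 nM + NADPH 100 uM (dispensed conc.), cpd preinc 15 min RT; start with NADPH (500 uM addition) then DTNB (15 mM addition). Kinetic TNB absorbance, 405 nm filter. Four-parameter Hill fit across titration.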
Pf growth 48h: P. falciparum growth inhibition at 48 hours (one generation). P. falciparum luciferase growth in erythrocytes, 48 h. Potency, µM (top dose mostly 28.7 µM), usual class: inhibitors. 310,000 compounds, 5.9% hits. AID 504832
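Compounds are pin-transferred into medium, infected erythrocytes (2% hematocrit, 0.1% parasitemia final) are added, and plates sit one parasite generation at 37 C in 5% CO2. Detection reagent is then added and luminescence measured.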
Shiga inhibitor: inhibitors of Shiga toxin in Vero cells; inhibition, % at 38.7 µM; Vero cells, Shiga toxin protein synthesis inhibition reporter; 290,000 compounds, 9.2% hits; AID 2315; in the data active = inhibition mostly above about 28%, no sharp cut-off; inactive = mostly below about 43%
Numbers stand for hits; – = inactive; ? = inconclusive; · = no result shown; [ ] = remark or other dose. Unless noted, calls come from the whole dose curve; as a rule, active = well fitted curve in the direction sought with a large enough effect; inconclusive = small, poorly fitted or top-dose-only effect, or another doubt; inactive = no such curve, though single readings can be large; an effect the other way counts as inactive or inconclusive.

SMILES	NS1 function inh	Cycloheximide cs	Pf growth 96h	Sm TGR inh	Pf growth 48h	Shiga inhibitor
CCOC(=O)c1c(NC(=O)CCS(=O)(=O)c2ccccc2)sc2c1CC(C)(C)NC2(C)C	–	–	?	39.8µM	–	–
COc1cc2c(cc1NC(=O)C(C)Sc1cccc[n+]1[O-])oc1ccccc12 (stereo not drawn)	–	75.5	–	–	–	79.0
O=C(NCCc1ccccc1)C(=O)NCC(c1ccco1)S(=O)(=O)c1cccs1 (stereo not drawn)	·	·	·	20µM	·	·
C=CCN(C(=O)C1CSC2(C)CCC(=O)N12)c1nc(-c2ccccc2)cs1 (stereo not drawn)	·	·	?	–	12µM	·
O=C(c1cc(Cl)ccc1[N+](=O)[O-])N1CCc2ccccc2C1	–	–	–	–	–	–
COc1cc(C2OC(=O)c3c2ccc(OC)c3OC)ccc1O (stereo not drawn)	·	·	–	28.2µM	7.38µM	·
Cc1ccc(NC(=O)CSc2nncn2N)cc1C	–	–	?	–	–	–
CC(C)(C)c1cc(C(=O)N/N=C/c2ccco2)n[nH]1	–	33	–	–	–	–
C/C(=N/NC(=O)c1cc2ccccc2cc1O)c1ccco1	–	–	–	–	?	–
CCOC(=O)c1c(O)[nH]c(=O)c(CC)c1C	–	·	·	·	·	·
Cc1ccc(CCc2nnc(SCC(=O)Nc3ccccc3Cl)n2-c2ccccc2)o1	–	–	–	–	–	–
COc1ccc(/C=C/C(=O)NCC2COc3ccccc3O2)c(OC)c1 (stereo not drawn)	–	20.3	?	–	–	46.3
Cc1ccc(N2CCN(C(=O)c3cccn4c(=O)c5ccc(Cl)cc5nc34)CC2C)cc1 (stereo not drawn)	·	·	·	–	·	·
O=C(NCC1CCCN1S(=O)(=O)c1cccs1)c1ccccc1F (stereo not drawn)	·	·	?	–	?	·
COC(=O)C1=C(C(=O)OC)[C@@H]2N(C)c3ccc(OC)cc3[C@@]23C[C@@H](C(=O)OC)N(C(=O)C2CCC2)C3=N1	–	–	–	–	?	–
Cc1cc(C)nc(Sc2ccc(/C=C(\C#N)C(=O)Nc3ccccc3)o2)n1	–	–	·	–	–	–
Cc1ccc(-c2cn(-c3ccccc3)c(=S)[nH]2)cc1C	–	64	?	–	·	113
CCC1CCCCN1C(=O)CSc1nnc(-c2c[nH]c3ccccc23)o1 (stereo not drawn)	–	16	–	–[11.4 µM]	·	–
CC(C)(C)c1cc(C(=O)NCc2cc(F)cc3c2OCOC3)n(Cc2ccccc2)n1	–	52.9	?	–	?	83.2
NC1=NC[C@@H](Cc2ccc(O)cc2)N1CCc1cccc(F)c1	–	–	1.9µM	–	10µM	–
O=C(NN=C1c2ccccc2-c2ccccc21)c1cccc(Br)c1	–	–	?	–	–	–
N#C/C(=N\Nc1ccc(F)cc1)C(=N)N1CCCCC1	–	47	·	–	–	112
Cc1ccccc1N1CCN(C(=O)c2ccc(Oc3ccc(C(F)(F)F)cn3)cc2)CC1	–	–	13.1µM	–	9.28µM	–
CSc1nc2sc3c(c2c(=O)n1Cc1ccccc1)CCC(C(C)(C)C)C3 (stereo not drawn)	·	·	·	–	·	·
COc1ccc2c(C)cc(SCC(=O)NCCN3C(=O)CSC3=O)nc2c1	–	–	–	–	–	–
SMILES	NS1 function inh	Cycloheximide cs	Pf growth 96h	Sm TGR inh	Pf growth 48h	Shiga inhibitor
CC1(CCl)N([O-])C2=C(CCCC2)[N+]1=O (stereo not drawn)	–	14	–	40µM	–	–
C/C(=N\Nc1cccc(Cl)c1)c1ccncc1	–	24.1	–	–	–	–
CCc1cccc(C)c1NC(=O)c1cc(S(=O)(=O)N(C)Cc2ccccc2)ccc1F	·	·	·	–	·	·
CC(=O)c1ccc(N2CCN(c3ccnc4cc(Cl)ccc34)CC2)cc1	–	–	6.6µM	–	10µM	–
Cc1oc(-c2cc(F)ccc2F)nc1CN1CCN(C)C(=O)[C@@H]1C	–	–	?	–	?	–
COc1ccc(NC(=S)NNc2ccc(C(=O)O)cc2)cc1	–	42	–	–	–	–
C=CCn1nnnc1SCC(=O)Nc1ccc(OC)cc1	–	24	–	–	–	–
